# The source made the active and inactive calls. The calls were made as follows: active = hit-call score of the fitted dose curve at least 0.9, where 1 is the maximum; inactive = score below 0.9.
# Assay: CCTE_Harrill_HTTr_Apoptosis_MCF7: CCTE's 6-hour Apoptosis Assessment for the High-Throughput Transcriptomics (HTTr) Platform, in MCF-7 cells cultured in DMEM + 10% fetal bovine serum, Harrill Lab (AID 2284011)
# Source text: This is a cell-based assay that evaluates apoptosis using high content imaging to evaluate activation of caspase-3/7 using the CellEvent Caspase 3/7 Green detection reagent in 384-well format.One of seven assay components measured from the CCTE_Harrill_HTTr_Apoptosis assay. This was part of a full screening experiment. This is a cell-based assay that evaluates apoptosis in MCF-7 cells cultured in DMEM + 10% fetal bovine serum. High content imaging is used to evaluate activation of caspase-3/7 using the CellEvent Caspase 3/7 Green detection reagent. Measurements are taken at 6 hours after chemical dosing in 384-well format.The assay component endpoint CCTE_Harrill_HTTr_Apoptosis_MCF7 was analyzed with bidirectional fitting relation to DMSO as the negative control and baseline of activity. Using a type of viability reporter, gain-of-signal activity can be used to evaluate activation of caspase-3/7 using the CellEvent Caspase 3/7 Green detection reagent to understand changes in apoptosis. To generalize the intended target to other relatable targets, this assay endpoint is annotated to cell cycle, where the subfamily is apoptosis.
# Chemicals were tested in MCF7 cells in an eight point dilution series with a six hour exposure duration.
row,Compound,outcome
1,Cc1ccc([N+](=O)[O-])cc1C,inactive
2,Nc1ccc([N+](=O)[O-])cc1Cl,inactive
3,O=P(Oc1ccccc1)(Oc1ccccc1)Oc1ccccc1,inactive
4,CCOS(=O)(=O)OCC,inactive
5,CCOP(=S)(NC(C)C)Oc1ccccc1C(=O)OC(C)C (stereo not given),inactive
6,O=S(=O)(c1ccc(O)cc1)c1ccc(O)cc1,inactive
7,CC(C)(C)OOC(C)(C)C,inactive
8,O=C(O)C(Cl)Cl,inactive
9,CCCCN(CCCC)SN(C)C(=O)Oc1cccc2c1OC(C)(C)C2,inactive
10,CO/N=C(/C(=O)OC)c1ccccc1COc1ccccc1C,inactive
11,COP(=O)(O)OC,inactive
12,CC(C)(C)N(NC(=O)c1ccc(Cl)cc1)C(=O)c1ccccc1,inactive
13,N#Cc1ccc(O)cc1,inactive
14,Cc1cccc(N)c1,inactive
15,c1ccc2c(c1)sc1ccccc12,inactive
16,O=C(O)C1C(C(=O)O)C2(Cl)C(Cl)=C(Cl)C1(Cl)C2(Cl)Cl (stereo not given),inactive
17,O=[N+]([O-])c1ccccc1,inactive
18,CCCCC(CC)COC(=O)c1c(Br)c(Br)c(Br)c(Br)c1C(=O)OCC(CC)CCCC (stereo not given),inactive
19,CCOP(=S)(OCC)SCSCC,inactive
20,CC(C)(C)c1ccc(O)cc1,inactive

row,Compound,outcome
1,CCCCN(CC)C(=O)SCCC,inactive
2,CC(Cl)(Cl)C(=O)O,inactive
3,CN(C)C(=O)Cl,inactive
4,[N-]=[N+]=[N-],inactive
5,Cc1c([N+](=O)[O-])cc2c(c1[N+](=O)[O-])C(C)(C)CC2(C)C,inactive
6,CCCCCCCc1ccc(O)cc1,inactive
7,Clc1ccc(Oc2ccccc2)cc1,inactive
8,CCC1(c2ccccc2)C(=O)N=C(O)NC1=O (stereo not given),inactive
9,O=C(O)CF,inactive
10,CC(O)C#N (stereo not given),inactive
11,C/C(=N\NC(=O)Nc1cc(F)cc(F)c1)c1ncccc1C(=O)O,inactive
12,CC(Cc1ccc(OCC(=O)O)cc1)NCC(O)c1csc(C(F)(F)F)n1 (stereo not given),inactive
13,c1ccc(OP(Oc2ccccc2)Oc2ccccc2)cc1,inactive
14,O=NN1CCCC1,inactive
15,ClC(Cl)c1ccccc1,inactive
16,CCOP(=S)(S)OCC,inactive
17,Nc1cc2c3c(c1)C(c1ccccc1)=N[C@@H](NC(=O)c1cccnc1)C(=O)N3CC2,inactive
18,ClC1=C(Cl)C2(Cl)C3C(Cl)C(Cl)CC3C1(Cl)C2(Cl)Cl (stereo not given),inactive
19,ClC(Cl)=C(c1ccc(Cl)cc1)c1ccccc1Cl,inactive
20,CCCCc1ccccc1,inactive
